Measured values published in the supplement of paper PMC6607015.
Counter-ions that a name gives are not always drawn.

Assays:
Settings in all cases: compound concentration in added solution (µM; 5 µl added to 20 µl cells): 10; 18 h
A431 [1] = test: LBPA endosome anti-LBPA integrated intensity (sum per cell), Z-score; higher = more LBPA staining
In short: (§1)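 Z-scores normalised in AcuityXpress are given for per-cell integrated LBPA or filipin intensity, measured whole-cell or within LBPA endosomes by MetaXpress segmentation. Cells (HeLa MZ or A431, 3,500 per well in 20 µl) were seeded onto 5 µl of 10 µM compound solution in duplicate 384-well imaging plates and fixed in 4% PFA after 18 h.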

HeLa MZ [2] = test: as above
In short: as §1

A431 [3] = test: whole-cell filipin (free cholesterol) integrated intensity, Z-score; higher = more cholesterol staining
In short: as §1

HeLa MZ [4] = test: as above
In short: as §1

A431 [5] = test: filipin (cholesterol) integrated intensity within LBPA endosomes, Z-score; higher = more cholesterol in LBPA endosomes
In short: as §1

HeLa MZ [6] = test: as above
In short: as §1

Compound	LBPA endosome anti-LBPA integrated intensity (z-score) (A431 [1])	LBPA endosome anti-LBPA integrated intensity (z-score) (HeLa MZ [2])	whole-cell filipin (z-score) (A431 [3])	whole-cell filipin (z-score) (HeLa MZ [4])	filipin (z-score) (A431 [5])	filipin (z-score) (HeLa MZ [6])
CC(=O)/N=c1/sc(S(N)(=O)=O)nn1C [Methazolamide]	-0.623	-1.23	-0.758	-0.523	-0.506	-0.535
NC(=O)N1c2ccccc2CC(=O)c2ccccc21 [Oxcarbazepine]	-0.669	-1.06	-0.767	-1.13	-0.582	-0.729
CN(Cc1ccc(C(C)(C)C)cc1)Cc1cccc2ccccc12 [Butenafine Hydrochloride]	-0.698	-1.43	-0.644	-0.481	-0.512	-0.793
CNC(=C[N+](=O)[O-])NCCSCc1csc(CN(C)C)n1 [Nizatidine]	-0.247	-0.223	0.149	-0.639	-0.347	-0.405
N=C(N)NC(=O)c1nc(Cl)c(N)nc1N [Amiloride hydrochloride dihydrate]	-0.438	-0.561	-0.785	-0.475	-0.486	-0.551
Nc1cc(-c2ccncc2)c[nH]c1=O [Amrinone]	-0.468	-0.737	-0.578	-0.805	-0.461	-0.541
Nc1ccn([C@H]2CC[C@@H](CO)O2)c(=O)n1 [Zalcitabine]	-0.426	-0.556	0.221	0.402	-0.388	-0.459
Clc1ccccc1C(c1ccccc1)(c1ccccc1)n1ccnc1 [Clotrimazole]	-0.44	0.655	-0.0982	0.216	-0.276	-0.063
CCC[C@@H]1C[C@@H](C(=O)N[C@@H]([C@H]2O[C@H](SC)[C@H](O)[C@@H](O)[C@H]2O)[C@@H](C)O)N(C)C1 [Lincomycin hydrochloride]	-0.565	-0.696	-0.903	-1.08	-0.504	-0.682
CC1(C)O[C@@H]2[C@@H](CO[C@@]3(COS(N)(=O)=O)OC(C)(C)O[C@@H]23)O1 [Topiramate]	-0.482	-0.13	-0.0917	-0.317	-0.419	-0.514
O=C(O)CCC(=O)c1ccc(-c2ccccc2)cc1 [Fenbufen]	-0.493	0.243	-0.496	-0.311	-0.512	-0.583
CCOC(=O)C1=C(C)NC(C)=C(C(=O)OC)C1c1cccc(Cl)c1Cl (stereo not given) [Felodipine]	-0.574	-0.618	-0.869	-0.774	-0.49	-0.476
COc1ccc(/C=C/C(=O)Nc2ccccc2C(=O)O)cc1OC [Tranilast]	-0.353	-0.361	-0.609	-0.648	-0.443	-0.608
NNc1nncc2ccccc12 [Hydralazine hydrochloride]	-0.438	-1.11	-0.55	-0.572	-0.474	-0.461
CN(C)[C@@H]1C(O)=C(C(=O)NCNCCCC[C@H](N)C(=O)O)C(=O)[C@@]2(O)C(O)=C3C(=O)c4c(O)cccc4[C@@](C)(O)[C@H]3C[C@@H]12 [Lymecycline]	-0.193	0.509	0.136	0.267	-0.319	-0.559
Cc1ncc([N+](=O)[O-])n1CCO [Metronidazole]	-0.639	-1.28	-1.11	-0.583	-0.459	-0.544
CC(C)NCC(O)c1cc(O)cc(O)c1 (stereo not given) [Metaproterenol sulfate, orciprenaline sulfate]	-0.366	-0.417	-0.271	-0.375	-0.531	-0.465
CCN[C@H]1CN(CCCOC)S(=O)(=O)c2sc(S(N)(=O)=O)cc21 [Brinzolamide]	-0.542	-0.00126	-0.549	-0.378	-0.517	-0.377
CO[C@H]1/C=C/O[C@@]2(C)Oc3c(C)c(O)c4c(O)c(c(/C=N/N5CCN(C)CC5)c(O)c4c3C2=O)NC(=O)/C(C)=C\C=C\[C@H](C)[C@H](O)[C@@H](C)[C@@H](O)[C@@H](C)[C@H](OC(C)=O)[C@@H]1C [Rifampicin]	-0.422	-0.231	-0.651	-0.372	-0.402	-0.338
C#CCN(C)Cc1ccccc1 [Pargyline hydrochloride]	-0.443	-0.371	-0.77	-0.65	-0.469	-0.441
